Source: PubChem BioAssay (EPA / NIEHS)
Records with an inconclusive call do not appear. Calls of active or inactive are those of the source. Rule for the calls: active = hit-call score of the fitted dose curve at least 0.9, where 1 is the maximum; inconclusive = response in the unintended direction; inactive = score below 0.9.

These compounds were tested against Peroxisome proliferator-activated receptor gamma (Homo sapiens) (UniProt P37231) (assay: ATG_PPARg_TRANS: Attagene TRANS-FACTORIAL HepG2 Assay for human Peroxisome Proliferator-activated Receptor-gamma (PPARg) (AID 2283007)).
Peroxisome proliferator-activated receptor gamma (Homo sapiens), sequence (P37231 whole entry, looked up): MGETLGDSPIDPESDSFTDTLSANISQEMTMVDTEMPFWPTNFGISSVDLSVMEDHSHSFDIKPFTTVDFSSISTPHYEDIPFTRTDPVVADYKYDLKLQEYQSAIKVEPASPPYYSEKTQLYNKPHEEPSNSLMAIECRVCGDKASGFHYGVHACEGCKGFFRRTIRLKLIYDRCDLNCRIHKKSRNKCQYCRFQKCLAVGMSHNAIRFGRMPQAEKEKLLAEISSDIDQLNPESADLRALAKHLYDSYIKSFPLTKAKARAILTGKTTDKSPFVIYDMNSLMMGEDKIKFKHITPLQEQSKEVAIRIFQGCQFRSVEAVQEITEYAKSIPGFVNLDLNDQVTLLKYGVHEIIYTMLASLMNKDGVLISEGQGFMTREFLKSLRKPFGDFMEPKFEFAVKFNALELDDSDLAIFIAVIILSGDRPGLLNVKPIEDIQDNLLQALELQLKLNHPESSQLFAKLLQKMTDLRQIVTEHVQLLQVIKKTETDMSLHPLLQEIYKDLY
Experimental: ATG_TRANS is a cell-based, multiplexed-readout assay that uses HepG2, a human liver cell line, with measurements taken at 24 hours after chemical dosing in a 24-well plate.ATG_PPARg_TRANS is one of 30 assay component(s) measured or calculated from the ATG_TRANS assay. It is designed to make measurements of mRNA induction, a form of inducible reporter, as detected with fluorescence intensity signals by Reverse transcription polymerase chain reaction (RT-PCR) and Capillary electrophoresis technology.Data from the assay component ATG_PPARg_TRANS was analyzed into 1 assay endpoint. This assay endpoint, ATG_PPARg_TRANS, was analyzed in the positive analysis fitting direction relative to DMSO as the negative control and baseline of activity. Using a type of inducible reporter, measures of mRNA for gain-of-signal activity can be used to understand the reporter gene at the transcription factor-level as they relate to the gene PPARG. Furthermore, this assay endpoint can be referred to as a primary readout, because this assay has produced multiple assay endpoints where this one serves a reporter gene function. To generalize the intended target to other relatable targets, this assay endpoint is annotated to the nuclear receptor intended target family, where the subfamily is non-steroidal.
Human liver HepG2 cells are transiently transfected with multiple reporter transcription units (MRTUs) in 6-well plates using FuGene 6 reagent (Roche; 3 ml FuGene/1 mg DNA). The MRTU constructs are regulated by a cis-regulating element (promoter). […] A major difference between the CIS and TRANS system is that in CIS activities of endogenous TFs are measured, whereas the TRANS assay evaluates changes in activities of exogenous, chimeric NR-Gal4 proteins. […] At the end of 24 hour incubation, total RNA was isolated using TriZol reagent (Invitrogen). The isolated RNA is then reverse-transcribed using oligo(dT) primer and Mo-MLV reverse transcriptase (Invitrogen) with DNAse I (Ambion) treatment for 30 min. The one-tenth of the produced cDNA was amplified by PCR using Taq DNA polymerase (Invitrogen) and two reporter sequence-specific primers. The PCR products were fluorescently labeled by primer extension with 6-arboxyfluorescein (6-FAM) 5'-labeled reporter sequence-specific primer (2 min at 95 C, 20 s at 68 C and 10 min at 72 C) and these products were digested with 5U of HpaI (New England Biolabs) for 2h at 37 C. The fragments were purified using Qiaquick PCR columns (Qiagen), analyzed on an ABI 3130xL genetic analyzer (Applied Biosystems) with peak positions identified by using a set of X-rhodamine (ROX)-labeled MapMarker1000 molecular weight standards (BioVentures). The raw capillary electrophoresis data was processed using Attagraph software (Attagene).
`CC(C)c1cc(C(C)C)cc(C(C)C)c1` was tested, and the outcome was “inactive”.
In the case of `Nc1cccc(N)n1`, the outcome is reported as “inactive”.
For `CC(=O)CCC=C(C)C`, the outcome was “inactive”.
For `O=C1CCCN1C1CCCCC1`, the outcome was “inactive”.
For `CCCc1ccc(O)c(OC)c1`, the AC50 was 57.2 µM (active).
For `CC1=CC=C(C(C)C)CC1`, the outcome was “inactive”.
`CCCCCCCCCCCCCC(=O)OC(C)C` was tested, and the outcome was “inactive”.
With `Cc1ccc([N+](=O)[O-])cc1N` the outcome was “inactive”.
With `CCCCCCCCCCCC(=O)N(C)CC(=O)O` the AC50 was 13.1 µM (active).
For `CN(C)c1ccc2nc3ccc(=[N+](C)C)cc-3sc2c1`, the AC50 was 12.1 µM (active).
`CC(=O)/C=C/C1C(C)=CCCC1(C)C` (stereo not given) was tested, and the AC50 was 42.1 µM (active).
For `CC(=O)OCC=C(C)C`, the outcome was “inactive”.
For `CCCC(C)C(=O)OCC` (stereo not given), the outcome was “inactive”.
For `CC(C)c1ccc(O)c(C(C)C)c1`, the outcome was “inactive”.
In the case of `Cc1cc(C)n(CO)n1`, the outcome is reported as “inactive”.
In the case of `CCCCCCC=O`, the AC50 is reported as 100 µM (active).
With `Nc1ccc(C(=O)OCCCOC(=O)c2ccc(N)cc2)cc1` the AC50 was 33.4 µM (active).
With `CCOC(=O)C1=NN(c2ccc(Cl)cc2Cl)C(C)(C(=O)OCC)C1` (stereo not given) the AC50 was 87.1 µM (active).
For `N=C1C=CC(=C(c2ccc(N)cc2)c2ccc(N)cc2)C=C1`, the AC50 was 31.9 µM (active).
`CCCCCCCCCCCCCCCCCCOS(=O)(=O)O` was tested, and the AC50 was 8.35 µM (active).
For `CC(C)[N+](C)(CCOC(=O)C1c2ccccc2Oc2ccccc21)C(C)C`, the AC50 was 58.2 µM (active).
In the case of `C[N+](C)(C)CCCNS(=O)(=O)C(F)(F)C(F)(F)C(F)(F)C(F)(F)C(F)(F)C(F)(F)C(F)(F)C(F)(F)F`, the outcome is reported as “inactive”.
For `COC(=O)CC(C)CCC=C(C)C` (stereo not given), the outcome was “inactive”.
For `O=C(Cl)c1c(Cl)c(Cl)c(C(=O)Cl)c(Cl)c1Cl`, the outcome was “inactive”.
For `CCOC(=O)c1ccc(C)cc1`, the outcome was “inactive”.
For `CCCCCC1=CCCC1=O`, the AC50 was 35.4 µM (active).
`c1ccc(Nc2cccc3ccccc23)cc1` was tested, and the AC50 was 18.3 µM (active).
In the case of `C=CC(=O)OCCCCCCCC(C)C`, the AC50 is reported as 27.1 µM (active).
For `c1ccc2c(c1)[nH]c1ccccc12`, the outcome was “inactive”.
`C=CCNCC=C` was tested, and the outcome was “inactive”.
For `CC(Cl)COP(=O)(OCC(C)Cl)OCC(C)Cl` (stereo not given), the outcome was “inactive”.
In the case of `Nc1ccc(Cl)c(N)c1`, the outcome is reported as “inactive”.
With `CC(C)COC(=O)CC(C(=O)OCC(C)C)S(=O)(=O)O` (stereo not given) the AC50 was 66.8 µM (active).
`CCCC(CC)c1ccccc1` (stereo not given) was tested, and the outcome was “inactive”.
With `CC1=CCC(C(C)C)C=C1` (stereo not given) the outcome was “inactive”.
For `CCCCOC(=O)CCC(C)=O`, the outcome was “inactive”.
In the case of `Cc1cc(C)c(C=O)c(C)c1`, the outcome is reported as “inactive”.
In the case of `CCCCNS(=O)(=O)c1ccccc1`, the outcome is reported as “inactive”.
`CC(C)C(=O)OCCOc1ccccc1` was tested, and the outcome was “inactive”.
With `C=CC(=O)OCCCCCCCCCC` the AC50 was 3.15 µM (active).
